The text below walks through data of the supplement of paper PMC10849652.

About 7,900 targets were measured; listed, in parts, are those with a hit and a random draw of the rest. About 0.6% of all pairs of compound and target were hits. A number with no mark means an inactive call.

Chain of UniProt O95628 (O95628 whole entry, looked up): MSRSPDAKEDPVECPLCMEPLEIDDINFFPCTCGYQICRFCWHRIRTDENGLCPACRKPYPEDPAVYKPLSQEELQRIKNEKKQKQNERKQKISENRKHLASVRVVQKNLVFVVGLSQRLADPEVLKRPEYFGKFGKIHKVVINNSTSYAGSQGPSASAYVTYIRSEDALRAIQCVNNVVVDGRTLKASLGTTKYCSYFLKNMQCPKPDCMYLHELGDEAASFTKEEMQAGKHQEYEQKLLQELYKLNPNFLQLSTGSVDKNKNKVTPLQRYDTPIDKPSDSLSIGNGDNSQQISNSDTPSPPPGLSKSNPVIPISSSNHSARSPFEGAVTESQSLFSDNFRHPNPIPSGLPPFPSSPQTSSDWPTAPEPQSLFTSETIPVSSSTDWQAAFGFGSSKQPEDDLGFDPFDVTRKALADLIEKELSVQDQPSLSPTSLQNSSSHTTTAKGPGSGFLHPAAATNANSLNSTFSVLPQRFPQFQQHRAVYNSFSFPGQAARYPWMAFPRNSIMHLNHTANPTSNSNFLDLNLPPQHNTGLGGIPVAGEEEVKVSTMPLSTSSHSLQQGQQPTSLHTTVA
Chain of UniProt Q96G23 (Q96G23 whole entry, looked up): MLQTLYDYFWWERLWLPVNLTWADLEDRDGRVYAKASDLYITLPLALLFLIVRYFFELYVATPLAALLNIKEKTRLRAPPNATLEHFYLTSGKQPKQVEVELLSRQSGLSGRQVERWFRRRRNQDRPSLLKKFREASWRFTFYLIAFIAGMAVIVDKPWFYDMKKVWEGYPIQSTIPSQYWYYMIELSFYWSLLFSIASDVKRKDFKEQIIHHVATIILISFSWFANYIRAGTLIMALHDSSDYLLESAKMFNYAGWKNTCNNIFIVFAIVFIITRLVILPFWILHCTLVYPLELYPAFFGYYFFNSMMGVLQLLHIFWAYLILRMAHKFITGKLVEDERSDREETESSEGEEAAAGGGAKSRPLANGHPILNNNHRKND
Chain of UniProt O00748 (O00748 whole entry, looked up): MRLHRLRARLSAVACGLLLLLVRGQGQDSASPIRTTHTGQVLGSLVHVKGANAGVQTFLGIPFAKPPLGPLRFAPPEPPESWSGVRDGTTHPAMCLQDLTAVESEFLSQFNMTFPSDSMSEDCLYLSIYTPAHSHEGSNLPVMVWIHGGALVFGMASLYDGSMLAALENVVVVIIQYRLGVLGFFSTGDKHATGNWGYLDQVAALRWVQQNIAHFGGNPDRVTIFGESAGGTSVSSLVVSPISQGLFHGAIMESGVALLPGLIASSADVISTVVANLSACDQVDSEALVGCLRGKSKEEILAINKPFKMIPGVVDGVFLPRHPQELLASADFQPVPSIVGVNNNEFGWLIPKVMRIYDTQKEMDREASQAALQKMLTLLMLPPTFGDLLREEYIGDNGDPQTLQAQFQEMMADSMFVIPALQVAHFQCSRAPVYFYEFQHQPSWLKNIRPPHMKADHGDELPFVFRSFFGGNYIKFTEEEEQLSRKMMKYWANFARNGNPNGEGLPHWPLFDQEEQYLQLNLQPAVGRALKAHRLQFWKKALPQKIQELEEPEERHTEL
Chain of UniProt O95273 (O95273 whole entry, looked up): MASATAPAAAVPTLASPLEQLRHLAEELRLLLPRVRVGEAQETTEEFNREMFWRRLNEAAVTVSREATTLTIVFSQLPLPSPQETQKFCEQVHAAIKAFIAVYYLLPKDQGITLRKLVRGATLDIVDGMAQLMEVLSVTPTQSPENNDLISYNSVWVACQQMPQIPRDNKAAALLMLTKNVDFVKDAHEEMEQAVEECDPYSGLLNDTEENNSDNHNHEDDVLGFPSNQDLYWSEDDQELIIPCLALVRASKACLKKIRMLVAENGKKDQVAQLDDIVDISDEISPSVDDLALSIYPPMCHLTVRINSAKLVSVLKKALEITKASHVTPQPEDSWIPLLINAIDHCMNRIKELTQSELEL
Chain of UniProt Q92851 (Q92851 whole entry, looked up): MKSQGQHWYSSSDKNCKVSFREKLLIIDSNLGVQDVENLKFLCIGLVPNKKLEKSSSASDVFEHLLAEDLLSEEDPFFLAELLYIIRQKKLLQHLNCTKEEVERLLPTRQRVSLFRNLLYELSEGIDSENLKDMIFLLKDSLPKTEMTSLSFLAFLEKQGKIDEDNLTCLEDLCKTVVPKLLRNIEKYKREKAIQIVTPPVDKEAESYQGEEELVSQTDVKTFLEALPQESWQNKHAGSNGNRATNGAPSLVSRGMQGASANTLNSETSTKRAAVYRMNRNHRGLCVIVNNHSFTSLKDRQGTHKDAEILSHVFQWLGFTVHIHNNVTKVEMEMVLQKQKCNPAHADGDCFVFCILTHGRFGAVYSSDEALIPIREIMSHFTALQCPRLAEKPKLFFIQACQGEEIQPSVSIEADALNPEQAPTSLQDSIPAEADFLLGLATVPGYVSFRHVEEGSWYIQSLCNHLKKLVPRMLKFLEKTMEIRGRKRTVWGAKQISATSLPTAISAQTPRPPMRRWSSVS
Chain of UniProt O75976 (O75976 whole entry, looked up): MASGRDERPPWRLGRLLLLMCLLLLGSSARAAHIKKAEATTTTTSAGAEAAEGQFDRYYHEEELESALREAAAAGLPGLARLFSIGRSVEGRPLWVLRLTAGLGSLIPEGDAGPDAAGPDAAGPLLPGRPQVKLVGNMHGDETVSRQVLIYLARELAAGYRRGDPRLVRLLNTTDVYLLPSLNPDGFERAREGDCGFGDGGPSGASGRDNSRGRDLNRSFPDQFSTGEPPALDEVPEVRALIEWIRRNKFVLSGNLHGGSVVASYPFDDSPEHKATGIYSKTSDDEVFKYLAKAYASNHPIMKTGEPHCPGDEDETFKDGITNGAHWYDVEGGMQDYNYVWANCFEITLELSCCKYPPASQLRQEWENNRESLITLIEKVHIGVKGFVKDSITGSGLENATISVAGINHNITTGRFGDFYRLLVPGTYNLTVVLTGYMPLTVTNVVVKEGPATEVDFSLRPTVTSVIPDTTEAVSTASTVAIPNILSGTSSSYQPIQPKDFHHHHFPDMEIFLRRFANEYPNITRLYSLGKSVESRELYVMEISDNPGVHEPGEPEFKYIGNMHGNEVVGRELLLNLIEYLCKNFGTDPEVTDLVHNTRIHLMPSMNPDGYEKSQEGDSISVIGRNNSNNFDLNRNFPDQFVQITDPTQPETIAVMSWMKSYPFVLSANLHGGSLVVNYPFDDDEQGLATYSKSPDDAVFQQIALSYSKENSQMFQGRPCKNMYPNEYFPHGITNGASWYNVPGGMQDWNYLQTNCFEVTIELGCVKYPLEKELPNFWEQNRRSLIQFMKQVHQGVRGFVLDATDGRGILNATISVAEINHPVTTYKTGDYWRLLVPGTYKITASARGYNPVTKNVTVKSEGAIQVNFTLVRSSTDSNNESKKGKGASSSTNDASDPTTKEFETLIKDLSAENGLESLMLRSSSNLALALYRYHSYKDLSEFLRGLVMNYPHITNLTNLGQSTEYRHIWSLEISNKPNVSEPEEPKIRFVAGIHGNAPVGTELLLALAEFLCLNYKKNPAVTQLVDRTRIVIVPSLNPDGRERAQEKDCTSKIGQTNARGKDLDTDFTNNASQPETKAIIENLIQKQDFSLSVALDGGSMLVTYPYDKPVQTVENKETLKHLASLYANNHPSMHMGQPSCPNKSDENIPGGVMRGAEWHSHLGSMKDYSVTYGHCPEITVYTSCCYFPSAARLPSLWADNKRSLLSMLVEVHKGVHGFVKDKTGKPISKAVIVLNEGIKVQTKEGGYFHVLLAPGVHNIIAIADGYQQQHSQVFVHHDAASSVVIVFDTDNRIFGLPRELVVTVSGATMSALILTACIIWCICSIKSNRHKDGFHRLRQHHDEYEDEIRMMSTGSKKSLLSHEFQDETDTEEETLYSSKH
Chain of UniProt P61024 (P61024 whole entry, looked up): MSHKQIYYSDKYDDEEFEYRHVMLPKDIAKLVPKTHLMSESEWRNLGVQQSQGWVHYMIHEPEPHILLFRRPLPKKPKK
Chain of UniProt P67870 (P67870 whole entry, looked up): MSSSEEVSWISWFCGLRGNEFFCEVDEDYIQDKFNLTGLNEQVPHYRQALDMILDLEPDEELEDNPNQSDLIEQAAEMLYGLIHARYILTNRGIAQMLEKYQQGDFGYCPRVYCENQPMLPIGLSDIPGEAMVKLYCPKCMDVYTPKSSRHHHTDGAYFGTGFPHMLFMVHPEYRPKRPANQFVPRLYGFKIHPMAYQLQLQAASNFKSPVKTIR
Chain of UniProt Q01459 (Q01459 whole entry, looked up): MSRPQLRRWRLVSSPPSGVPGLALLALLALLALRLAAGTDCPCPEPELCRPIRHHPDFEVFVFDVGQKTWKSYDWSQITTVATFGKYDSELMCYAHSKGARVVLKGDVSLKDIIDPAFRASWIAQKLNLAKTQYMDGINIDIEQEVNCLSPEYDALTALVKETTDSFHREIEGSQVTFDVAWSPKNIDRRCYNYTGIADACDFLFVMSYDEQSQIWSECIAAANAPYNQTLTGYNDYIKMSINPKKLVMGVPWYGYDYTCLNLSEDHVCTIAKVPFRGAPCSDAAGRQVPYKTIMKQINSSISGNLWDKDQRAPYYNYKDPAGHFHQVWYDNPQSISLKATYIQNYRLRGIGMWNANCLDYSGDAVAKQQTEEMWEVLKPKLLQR
Chain of UniProt Q00534 (Q00534 whole entry, looked up): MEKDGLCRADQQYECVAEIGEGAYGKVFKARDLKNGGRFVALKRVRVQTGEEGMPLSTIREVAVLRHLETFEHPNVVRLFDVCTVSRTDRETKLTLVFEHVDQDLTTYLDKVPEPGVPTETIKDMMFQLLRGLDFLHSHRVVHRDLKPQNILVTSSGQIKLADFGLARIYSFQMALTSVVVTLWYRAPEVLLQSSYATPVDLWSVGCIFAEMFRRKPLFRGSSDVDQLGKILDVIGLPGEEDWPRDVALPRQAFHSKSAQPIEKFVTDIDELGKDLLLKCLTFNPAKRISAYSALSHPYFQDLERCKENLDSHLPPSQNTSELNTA
Chain of UniProt Q13901 (Q13901 whole entry, looked up): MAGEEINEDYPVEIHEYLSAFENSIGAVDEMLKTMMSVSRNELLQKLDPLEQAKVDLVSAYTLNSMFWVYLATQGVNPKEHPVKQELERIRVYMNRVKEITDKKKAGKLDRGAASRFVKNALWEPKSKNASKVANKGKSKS

Compound in this assay: c1cn2cc(-c3ccc4cn[nH]c4c3)nc(Nc3ccc(N4CCOCC4)cc3)c2n1 [entospletinib]
Description: log2 fold change, soluble protein after heating vs DMSO (PISA); higher = thermal stabilisation; K562 cells, 10 uM, 30 min; active = over 0.2 and 3.5 SD of the protein, either way, in both replicates (recomputed). An outline of the steps: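 Values are thermal stability changes relative to control samples and are taken from duplicates. They are stated as log2 fold changes. Before quantification by TMTpro 16plex LC-MS/MS with equalised channel sums, K562 cells at 2×10^6 cells/mL were treated with 10 μM compound for 30 min, heated in aliquots for 3 min across 48°C-58°C, pooled, extracted in PBS with 0.5% NP-40 at 4°C, and centrifuged at 21,000xg for 90 min to give the soluble supernatant.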
As to CASP10 isoform 4 (UniProt Q92851), the log2 fold change is 0.06.
The value for CLN8 (UniProt Q9UBY8) was 0.022; that for CNOT4 isoform 9 (UniProt O95628) was 0.02; that for CCNT1 (UniProt O60563) was 0.038.
Regarding CES2 isoform 4 (UniProt O00748), the log2 fold change was 0.02.
CRTC2 (UniProt Q53ET0): the log2 fold change is -0.038.
The value for CCNDBP1 (UniProt O95273) was 0.029; that for CRLS1 (UniProt Q9UJA2) was -0.036; that for COPS8 (UniProt Q99627) was 0.
The value for CPD (UniProt O75976) was 0.011; that for CAMSAP1 isoform 3 (UniProt Q5T5Y3) was -0.003.
The value for C1D (UniProt Q13901) was -0.043.
As for CIZ1 (UniProt Q9ULV3), the log2 fold change is -0.012.
Turning to CSNK2B (UniProt P67870), the log2 fold change is 0.077.
CRLF3 (UniProt Q8IUI8): the log2 fold change was 0.089.
The value for CTBS (UniProt Q01459) was 0.049; that for CNOT4 isoform 6 (UniProt O95628) was -0.008.
Consider C9orf64 (UniProt Q5T6V5), for which the log2 fold change is 0.009.
Consider CLINT1 (UniProt Q14677), for which the log2 fold change was 0.16.
Take CDKN2AIP (UniProt Q9NXV6): the log2 fold change was -0.014.
Regarding CBR1 (UniProt P16152), the log2 fold change is -0.019.
Consider CKS1B (UniProt P61024), for which the log2 fold change is 0.
For the target CSTF3 (UniProt Q12996), the log2 fold change is -0.064.
On to COX6B1 (UniProt P14854), for which the log2 fold change was 0.078.
The value for CCNT2 (UniProt O60583) was -0.05; that for CRYM-AS1 (UniProt A6NIL9) was -0.459.
CCAR2 isoform 2 (UniProt Q8N163): the log2 fold change is -0.014.
As to CPSF3 (UniProt Q9UKF6), the log2 fold change was 0.
The value for CCAR1 (UniProt Q8IX12) was -0.015; that for CDC123 (UniProt O75794) was -0.081.
C4orf33 (UniProt Q8N1A6): the log2 fold change was 0.082.
The value for COPS3 (UniProt Q9UNS2) was 0.011; that for CLASP2 isoform 3 (UniProt O75122) was -0.046; that for CERS2 (UniProt Q96G23) was -0.018.
The value for CHD3 isoform 3 (UniProt Q12873) was -0.001.
Take CDK6 (UniProt Q00534): the log2 fold change was 0.036.
In the case of CDK1 (UniProt P06493), the log2 fold change is -0.024.
